Results filed as inconclusive are left out. Some structures have more than one record in an assay (separate samples or runs), and their calls can disagree. Calls of active or inactive are those of the source. Rule for the calls, unless noted: active = hit-call score of the fitted dose curve at least 0.9, where 1 is the maximum; inactive = score below 0.9.
What was measured:
[1] = molecular target: human Retinoid X Receptor beta (RXRb), RXRB (gene 6257) (UniProt P28702); experiment: ATG_RXRb_TRANS: Attagene TRANS-FACTORIAL HepG2 Assay for human Retinoid X Receptor beta (RXRb) (AID 2283013; active = hit-call score of the fitted dose curve at least 0.9, where 1 is the maximum)
Summary of the method: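 After a 24 h incubation with test chemical, transfected HepG2 cells carrying NR-Gal4 fusions and GAL4-UAS reporter transcription units yield RNA whose reporter cDNA is FAM-labelled, HpaI-cut and sized by capillary electrophoresis; increases over DMSO are scored.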

[2] = molecular target: human Thyroid Receptor alpha (THRa1), THRA (gene 7067) (UniProt P10827); experiment: ATG_THRa1_TRANS: Attagene TRANS-FACTORIAL HepG2 Assay for human Thyroid Receptor alpha (THRa1) (AID 2283014; active = hit-call score of the fitted dose curve at least 0.9, where 1 is the maximum)
Summary of the method: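 HepG2 cells transiently transfected with chimeric NR-Gal4 and GAL4-UAS reporter units, dosed 24 h. Reporter mRNA quantified by RT-PCR, fluorescent labeling, HpaI digestion and capillary electrophoresis; gain-of-signal fit versus DMSO.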

[3] = molecular target: human Vitamin D Receptor (VDR), VDR (gene 7421) (UniProt P11473); experiment: ATG_VDR_TRANS: Attagene TRANS-FACTORIAL HepG2 Assay for human Vitamin D Receptor (VDR) (AID 2283022; active = hit-call score of the fitted dose curve at least 0.9, where 1 is the maximum)
Summary of the method: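 HepG2 cells were transiently transfected with GAL4-UAS reporter units and a chimeric VDR-Gal4 construct, then dosed for 24 hours. Reporter mRNA was quantified by RT-PCR, fluorescent labeling, HpaI digestion and capillary electrophoresis; gain of signal analysed vs DMSO.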

[4] = read-out: E-selectin (Homo sapiens) (UniProt P16581); experiment: BSK_3C_Eselectin: BioMAP Diversity Plus: 3C Assay for Eselectin Biomarker Activity (AID 2283015); conditions: primary human endothelial cells (HUVEC); actives raise or lower the signal;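 for outcome: cell surface E-selectin protein quantified by ELISA 24 h after dosing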
Summary of the method: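 Primary human umbilical vein endothelial cells (3C system), read 24 h after compound addition; E-selectin measured by ELISA. Bidirectional curve fitting against DMSO baseline; cytotoxicity by parallel SRB total-protein staining.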

[5] = read-out: Interleukin-1 alpha (IL1a), IL1A (gene 3552); experiment: BSK_BE3C_IL1a: BioMAP Diversity Plus: BE3C Assay for Interleukin-1 alpha (IL1a) Biomarker Activity (AID 2283016); conditions: primary human bronchial epithelial cells; actives raise or lower the signal
Summary of the method: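 Measured in human lung primary bronchial epithelial cells: IL-1a by ELISA at 24 h after dosing, with bidirectional fitting against DMSO.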

[6] = read-out: Monocyte Chemoattractant Protein-1 (MCP1), CCL2 (gene 6347); experiment: BSK_3C_MCP1: BioMAP Diversity Plus: 3C Assay for Monocyte Chemoattractant Protein-1 (MCP1) Biomarker Activity (AID 2283017); conditions: primary human endothelial cells (HUVEC); actives raise or lower the signal
Summary of the method: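 Human umbilical vein endothelial cells (3C system) exposed to chemicals for 24 h; MCP-1 quantified by ELISA against the DMSO baseline with bidirectional fitting, and parallel SRB staining used to assess cytotoxicity.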

[7] = read-out: Human Leukocyte Antigen - DR isotype (HLADR), HLA-DRA (gene 3122); experiment: BSK_3C_HLADR: BioMAP Diversity Plus: 3C Assay for Human Leukocyte Antigen - DR isotype (HLADR) Biomarker Activity (AID 2283019); conditions: primary human endothelial cells (HUVEC); actives raise or lower the signal;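 for outcome: ELISA of cell-surface HLA-DR on HUVEC 24 h after dosing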
Summary of the method: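 HUVEC monoculture, HLA-DR measured by ELISA 24 h after chemical dosing. Fitted bidirectionally against DMSO baseline; parallel SRB staining assessed cytotoxicity, with 3C proliferation read by SRB at 48 h.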

[8] = read-out: Interleukin-8 (IL8), CXCL8 (gene 3576); experiment: BSK_3C_IL8: BioMAP Diversity Plus: 3C Assay for Interleukin-8 (IL8) Biomarker Activity (AID 2283020); conditions: primary human endothelial cells (HUVEC); actives raise or lower the signal
Summary of the method: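 Using DMSO-treated wells as the baseline, bidirectional curve fitting was applied to ELISA-measured IL-8 from human umbilical vein endothelial cultures sampled 24 h after compound addition.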

[9] = read-out: Matrix Metallopeptidase 1 (MMP1), MMP1 (gene 4312); experiment: BSK_BE3C_MMP1: BioMAP Diversity Plus: BE3C Assay for Matrix Metallopeptidase 1 (MMP1) Biomarker Activity (AID 2283024); conditions: primary human bronchial epithelial cells; actives raise or lower the signal
Summary of the method: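 In this multiplexed primary-cell system, human bronchial epithelium received chemicals for 24 h before an ELISA for MMP1. Values reflect bidirectional fits normalised to the DMSO baseline.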

[10] = BSK_3C_Vis: BioMAP Diversity Plus: 3C Assay for Morphology Visualization (AID 2283025); conditions: primary human endothelial cells (HUVEC);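 note: fitted both ways so gain or loss versus DMSO counts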;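 for AC50: light microscopy image of cell morphology used as background control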
Summary of the method: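 Light-microscopy morphology readout, 24 h exposure, human primary umbilical vein endothelium; analysed relative to DMSO with bidirectional fitting.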

[11] = read-out: Pselectin, SELP (gene 6403); experiment: BSK_4H_Pselectin: BioMAP Diversity Plus: 4H Assay for Pselectin Biomarker Activity (AID 2283026); conditions: primary human endothelial cells (HUVEC); actives raise or lower the signal
Summary of the method: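 Bidirectional fits against DMSO gave the endpoint. Cells: primary human umbilical vein endothelium, chemical-treated for 24 h before ELISA detection of P-selectin.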

[12] = BSK_4H_SRB: Viability Assessment in the BioMAP Diversity Plus: 4H Assay (AID 2283027); conditions: primary human endothelial cells (HUVEC);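 note: cells exposed to compound for 24 h before staining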
Summary of the method: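 HUVEC, 24 h post-dose; 10% TCA fix, 0.1% SRB stain, A560 nm. Total protein = overt cytotoxicity, parallel to biomarker read. Bidirectional fit vs DMSO baseline.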

[13] = BSK_BE3C_SRB: Viability Assessment in the BioMAP Diversity Plus: BE3C Assay (AID 2283028); conditions: primary human bronchial epithelial cells
Summary of the method: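 Human bronchial epithelial primary cells in confluent culture, 24 h after chemical dosing; total protein by 0.1% SRB staining after 10% TCA fixation, read at 560 nm. Bidirectional fitting versus DMSO baseline.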

[14] = read-out: Thrombomodulin, THBD (gene 7056); experiment: BSK_3C_Thrombomodulin: BioMAP Diversity Plus: 3C Assay for Thrombomodulin Biomarker Activity (AID 2283029); conditions: primary human endothelial cells (HUVEC); actives raise or lower the signal
Summary of the method: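 In a multiplexed primary-cell system, human umbilical vein endothelium received chemical and was assayed 24 h later for thrombomodulin by ELISA. Parallel cultures were SRB-stained (0.1% SRB after 10% TCA fixation, read at 560 nm) to flag cytotoxicity.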

[15] = read-out: Urokinase-type plasminogen activator receptor (uPAR), PLAUR (gene 5329); experiment: BSK_4H_uPAR: BioMAP Diversity Plus: 4H Assay for Urokinase-type plasminogen activator receptor (uPAR) Biomarker Activity (AID 2283030); conditions: primary human endothelial cells (HUVEC); actives raise or lower the signal
Summary of the method: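 Human umbilical vein endothelial cells in the 4H system, 24 h after chemical dosing. Cell-surface uPAR measured by ELISA, fitted in both directions versus DMSO; cytotoxicity checked by SRB total protein in parallel cultures.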

[16] = read-out: Monocyte Chemoattractant Protein-1 (MCP1), CCL2 (gene 6347); experiment: BSK_4H_MCP1: BioMAP Diversity Plus: 4H Assay for Monocyte Chemoattractant Protein-1 (MCP1) Biomarker Activity (AID 2283018); conditions: primary human endothelial cells (HUVEC); actives raise or lower the signal
Summary of the method: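 Primary human umbilical vein endothelium is exposed to chemical for 24 h before MCP-1 is assayed by ELISA. Concentration-response fitted bidirectionally relative to DMSO.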

Sequence of human Vitamin D Receptor (VDR), VDR (gene 7421) (P11473 whole entry, looked up, the tested form may be a part): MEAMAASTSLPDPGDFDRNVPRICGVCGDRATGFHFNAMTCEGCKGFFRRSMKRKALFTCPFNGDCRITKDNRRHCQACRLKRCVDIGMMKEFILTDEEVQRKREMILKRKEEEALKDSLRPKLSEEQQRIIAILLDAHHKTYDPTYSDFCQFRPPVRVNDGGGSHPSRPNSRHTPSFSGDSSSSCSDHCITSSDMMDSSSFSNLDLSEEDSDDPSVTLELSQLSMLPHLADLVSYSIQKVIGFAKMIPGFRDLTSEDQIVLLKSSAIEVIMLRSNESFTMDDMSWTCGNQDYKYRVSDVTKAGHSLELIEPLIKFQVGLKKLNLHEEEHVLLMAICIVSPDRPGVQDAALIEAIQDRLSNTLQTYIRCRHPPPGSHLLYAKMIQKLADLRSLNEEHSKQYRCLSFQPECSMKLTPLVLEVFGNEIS
Sequence of E-selectin (Homo sapiens) (P16581 whole entry, looked up): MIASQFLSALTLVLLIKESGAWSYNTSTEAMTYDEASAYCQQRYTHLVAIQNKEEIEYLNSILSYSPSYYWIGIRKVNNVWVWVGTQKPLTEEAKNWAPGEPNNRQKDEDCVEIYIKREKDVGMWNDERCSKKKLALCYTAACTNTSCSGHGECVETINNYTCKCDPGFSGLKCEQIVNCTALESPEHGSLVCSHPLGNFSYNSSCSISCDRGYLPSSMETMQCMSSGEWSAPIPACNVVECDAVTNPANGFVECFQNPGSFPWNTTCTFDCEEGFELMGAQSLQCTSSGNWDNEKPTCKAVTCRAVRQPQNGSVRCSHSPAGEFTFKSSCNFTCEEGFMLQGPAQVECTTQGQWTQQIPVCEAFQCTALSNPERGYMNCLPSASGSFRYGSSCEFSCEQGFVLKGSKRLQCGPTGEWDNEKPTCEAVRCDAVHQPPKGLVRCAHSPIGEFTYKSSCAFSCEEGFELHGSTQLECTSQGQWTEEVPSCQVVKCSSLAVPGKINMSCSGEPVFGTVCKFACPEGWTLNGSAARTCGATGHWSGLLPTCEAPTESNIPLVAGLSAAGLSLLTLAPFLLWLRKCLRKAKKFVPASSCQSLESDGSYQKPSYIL
Sequence of human Retinoid X Receptor beta (RXRb), RXRB (gene 6257) (P28702 whole entry, looked up, the tested form may be a part): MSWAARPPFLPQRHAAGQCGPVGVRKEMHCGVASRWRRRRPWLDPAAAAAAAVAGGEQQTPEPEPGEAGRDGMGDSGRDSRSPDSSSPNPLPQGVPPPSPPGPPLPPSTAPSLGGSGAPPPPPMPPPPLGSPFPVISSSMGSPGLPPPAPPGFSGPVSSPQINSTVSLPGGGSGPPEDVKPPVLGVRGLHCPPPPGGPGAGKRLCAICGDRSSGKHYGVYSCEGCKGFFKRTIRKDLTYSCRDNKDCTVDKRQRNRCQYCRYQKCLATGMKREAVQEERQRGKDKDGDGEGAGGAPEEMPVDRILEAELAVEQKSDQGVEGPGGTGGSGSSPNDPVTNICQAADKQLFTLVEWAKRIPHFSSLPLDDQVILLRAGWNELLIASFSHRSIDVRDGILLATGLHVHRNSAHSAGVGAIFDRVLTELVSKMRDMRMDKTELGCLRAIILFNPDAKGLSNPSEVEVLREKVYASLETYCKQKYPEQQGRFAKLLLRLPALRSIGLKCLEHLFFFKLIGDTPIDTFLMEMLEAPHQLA
Sequence of human Thyroid Receptor alpha (THRa1), THRA (gene 7067) (P10827 whole entry, looked up, the tested form may be a part): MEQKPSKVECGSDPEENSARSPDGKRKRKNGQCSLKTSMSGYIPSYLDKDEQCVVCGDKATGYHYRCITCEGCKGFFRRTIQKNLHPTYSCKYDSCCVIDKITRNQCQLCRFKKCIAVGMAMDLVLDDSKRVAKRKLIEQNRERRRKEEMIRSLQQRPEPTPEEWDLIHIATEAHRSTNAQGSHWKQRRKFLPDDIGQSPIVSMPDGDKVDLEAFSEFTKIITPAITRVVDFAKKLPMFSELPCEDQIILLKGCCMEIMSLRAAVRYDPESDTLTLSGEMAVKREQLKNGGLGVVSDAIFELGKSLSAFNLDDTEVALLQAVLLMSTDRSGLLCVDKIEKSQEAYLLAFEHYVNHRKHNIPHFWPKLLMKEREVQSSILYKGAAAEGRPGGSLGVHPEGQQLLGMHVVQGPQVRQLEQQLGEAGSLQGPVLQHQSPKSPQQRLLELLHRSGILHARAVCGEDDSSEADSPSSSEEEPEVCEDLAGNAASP

C=C(C)CNCC
outcome [1]: inactive | outcome [2]: inactive | outcome [3]: inactive

OCc1ccc(Cl)cc1Cl
outcome [2]: inactive

CC1(C)COCN1
outcome [3]: inactive

NC1CCCCC1N (centres undefined)
outcome [3]: inactive

CCCCCCCCCCCCCCCC(=O)OC/C=C(C)/C=C/C=C(C)/C=C/C1=C(C)CCCC1(C)C
outcome [1]: inactive | AC50 [4]: 14.3 µM (active) | outcome [5]: inactive | AC50 [6]: 3.97 µM (active) | AC50 [7]: 20 µM (active) | AC50 [8]: 1.13 µM (active) | outcome [9]: inactive | AC50 [10]: 38.9 µM (active) | outcome [11]: inactive | outcome [12]: inactive | outcome [13]: inactive | AC50 [14]: 20 µM (active) | outcome [15]: inactive

COC(CC(C)CCCC(C)(C)O)OC (centres undefined)
outcome [1]: inactive | outcome [3]: inactive

OC[C@H]1O[C@@H](Oc2ccc(O)cc2)[C@H](O)[C@@H](O)[C@@H]1O
outcome [3]: inactive

CCCOCCO
outcome [1]: inactive | outcome [2]: inactive | outcome [3]: inactive

C=C(C)C1CC=C(C)C(=O)C1 (centres undefined)
outcome [1]: inactive | outcome [3]: inactive

CC(C)Nc1nc(N)nc(Cl)n1
outcome [2]: inactive | outcome [3]: inactive

CCC1CCCCC1
outcome [2]: inactive

Cc1cccc(Nc2ccccc2)c1
AC50 [1]: 28 µM (active) | outcome [2]: inactive | outcome [3]: inactive

C[C@@H]1CCN(C(=O)[C@H](CCCN=C(N)N)NS(=O)(=O)c2cccc3c2NC[C@H](C)C3)[C@@H](C(=O)O)C1
outcome [4]: inactive | outcome [5]: inactive | outcome [6]: inactive | outcome [16]: inactive | outcome [7]: inactive | outcome [8]: inactive | AC50 [9]: 0.0398 µM (active) | outcome [10]: inactive | outcome [11]: inactive | outcome [12]: inactive | outcome [13]: inactive | outcome [14]: inactive | outcome [15]: inactive

C=C(C)C(=O)OCCOCCOCCOC(=O)C(=C)C
outcome [4]: inactive | outcome [5]: inactive | outcome [6]: inactive | outcome [16]: inactive | outcome [7]: inactive | outcome [8]: inactive | outcome [9]: inactive | outcome [10]: inactive | outcome [11]: inactive | outcome [12]: inactive | outcome [13]: inactive | outcome [14]: inactive | outcome [15]: inactive

CCOc1ccc(N=Nc2ccc(C=Cc3ccc(N=Nc4ccc(OCC)cc4)cc3S(=O)(=O)O)c(S(=O)(=O)O)c2)cc1
outcome [2]: inactive

C=C[Si]1(C)O[Si](C)(C=C)O[Si](C)(C=C)O[Si](C)(C=C)O1 (centres undefined)
AC50 [1]: 8 µM (active) | outcome [3]: inactive

CCCCC(CC)C(=O)OC(C)C (centres undefined)
outcome [1]: inactive | outcome [2]: inactive | outcome [3]: inactive

CCCCCCCCCCCC(=O)OCC(O)CO (centres undefined)
AC50 [1]: 100 µM (active) | outcome [3]: inactive

CC(CN=Cc1ccccc1O)N=Cc1ccccc1O (centres undefined)
outcome [2]: inactive | outcome [4]: inactive | outcome [5]: inactive | outcome [6]: inactive | outcome [16]: inactive | outcome [7]: inactive | AC50 [8]: 0.16 µM (active) | outcome [8]: inactive | outcome [9]: inactive | outcome [11]: inactive | outcome [12]: inactive | outcome [13]: inactive | outcome [14]: inactive | outcome [15]: inactive

Cc1cc(=O)oc2cc(N(C)C)ccc12
outcome [2]: inactive | outcome [3]: inactive

CC(C)c1ccccc1O
AC50 [1]: 75.5 µM (active) | outcome [2]: inactive | outcome [3]: inactive

COc1ccc(COC(C)=O)cc1
outcome [2]: inactive

CCCCCCCCC=CCCCCCCCC1=NCCN1CCO
outcome [1]: inactive | outcome [2]: inactive | outcome [3]: inactive

CC/C=C\CCOC(=O)CC
outcome [2]: inactive

O=Cc1ccccc1S(=O)(=O)O
outcome [2]: inactive | outcome [3]: inactive

O=[N+]([O-])c1cccc(Cl)c1
outcome [3]: inactive

CSCCC=O
outcome [1]: inactive | outcome [4]: inactive | outcome [5]: inactive | outcome [6]: inactive | outcome [16]: inactive | outcome [7]: inactive | outcome [8]: inactive | outcome [3]: inactive | outcome [9]: inactive | outcome [10]: inactive | outcome [11]: inactive | outcome [12]: inactive | outcome [13]: inactive | outcome [14]: inactive | outcome [15]: inactive

From PubChem BioAssay (EPA / NIEHS)
